According to the supplement of paper PMC8728848:
This is one part of a sample in which the strongest signals are shown more often than they occur.

Key:
Assay in all cases: glycan array binding signal (z-score within array); higher = stronger binding
Conditions in all cases: glycan notation: IUPAC condensed, linker removed
[1] = biological target: Fuc(a1-2)Gal(b1-3)GalNAc(b1-3)Gal
Method in brief: (§1)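 The binding signal is a Z-score computed within each array and averaged over linkers. Arrays of the same protein sequence at different concentrations or buffers were also averaged together. Data originate from 3228 arrays in the Consortium for Functional Glycomics database, kept only where the protein sequence was available.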

[2] = biological target: Fuc(a1-2)Gal(b1-3)[Fuc(a1-4)]GlcNAc
Method in brief: as §1

Fuc(a1-2)Gal(b1-4)Glc = biological target: Fuc(a1-2)Gal(b1-4)Glc
Method in brief: as §1

[3] = biological target: Fuc(a1-2)Gal(b1-4)GlcNAc(b1-3)Gal(b1-4)GlcNAc(b1-3)Gal(b1-4)GlcNAc
Method in brief: as §1

[4] = biological target: Fuc(a1-2)[Gal(a1-3)]Gal(b1-3)GlcNAc(b1-6)GalNAc
Method in brief: as §1

[5] = biological target: Fuc(a1-3)[Gal(b1-4)]Glc6S
Method in brief: as §1

[6] = biological target: Fuc(a1-3)[Gal(b1-4)]GlcNAc(b1-2)Man(a1-3)[Fuc(a1-3)[Gal(b1-4)]GlcNAc(b1-2)Man(a1-6)]Man(b1-4)GlcNAc(b1-4)[Fuc(a1-6)]GlcNAc
Method in brief: as §1

[7] = biological target: Fuc(a1-3)[Gal(b1-4)]GlcNAc(b1-6)GalNAc
Method in brief: as §1

Gal(b1-3)Gal(b1-4)GlcNAc = biological target: Gal(b1-3)Gal(b1-4)GlcNAc
Method in brief: as §1

[8] = biological target: Gal(b1-4)GlcNAc(b1-2)Man(a1-6)Man(b1-4)GlcNAc(b1-4)GlcNAc
Method in brief: as §1

[9] = biological target: Gal(b1-4)GlcNAc(b1-3)Gal(b1-4)GlcNAc(b1-2)[Gal(b1-4)GlcNAc(b1-3)Gal(b1-4)GlcNAc(b1-6)]Man(a1-6)[Gal(b1-4)GlcNAc(b1-3)Gal(b1-4)GlcNAc(b1-2)Man(a1-3)]Man(b1-4)GlcNAc(b1-4)GlcNAc
Method in brief: as §1

[10] = biological target: Gal(b1-4)GlcNAc(b1-3)Gal(b1-4)GlcNAc(b1-2)[Gal(b1-4)GlcNAc(b1-3)Gal(b1-4)GlcNAc(b1-6)]Man(a1-6)[Gal(b1-4)GlcNAc(b1-3)Gal(b1-4)GlcNAc(b1-2)Man(a1-3)]Man(b1-4)GlcNAc(b1-4)[Fuc(a1-6)]GlcNAc
Method in brief: as §1

[11] = biological target: Gal(b1-4)GlcNAc(b1-3)Gal(b1-4)GlcNAc(b1-3)Gal(b1-4)GlcNAc(b1-3)Gal(b1-4)GlcNAc(b1-3)Gal(b1-4)GlcNAc(b1-2)Man(a1-3)[Gal(b1-4)GlcNAc(b1-3)Gal(b1-4)GlcNAc(b1-3)Gal(b1-4)GlcNAc(b1-3)Gal(b1-4)GlcNAc(b1-3)Gal(b1-4)GlcNAc(b1-2)Man(a1-6)]Man(b1-4)GlcNAc(b1-4)[Fuc(a1-6)]GlcNAc
Method in brief: as §1

[12] = biological target: Gal(b1-4)GlcNAc(b1-3)Gal(b1-4)GlcNAc(b1-3)[Gal(b1-4)GlcNAc(b1-3)Gal(b1-4)GlcNAc(b1-6)]GalNAc
Method in brief: as §1

[13] = biological target: Gal3S(b1-4)[Fuc(a1-3)]GlcNAc6S
Method in brief: as §1

[14] = biological target: GalNAc(b1-4)GlcNAc(b1-2)Man(a1-3)[GalNAc(b1-4)GlcNAc(b1-2)Man(a1-6)]Man(b1-4)GlcNAc(b1-4)GlcNAc
Method in brief: as §1

[15] = biological target: GalNAc(b1-4)GlcNAc(b1-3)GalNAc(b1-4)GlcNAc
Method in brief: as §1

[16] = biological target: Glc(a1-6)Glc(a1-6)Glc(a1-6)Glc
Method in brief: as §1

[17] = biological target: GlcNAc(b1-3)Gal(b1-4)GlcNAc(b1-3)Gal(b1-4)GlcNAc(b1-3)Gal(b1-4)GlcNAc(b1-3)Gal(b1-4)GlcNAc(b1-2)Man(a1-3)[GlcNAc(b1-3)Gal(b1-4)GlcNAc(b1-3)Gal(b1-4)GlcNAc(b1-3)Gal(b1-4)GlcNAc(b1-3)Gal(b1-4)GlcNAc(b1-2)Man(a1-6)]Man(b1-4)GlcNAc(b1-4)[Fuc(a1-6)]GlcNAc
Method in brief: as §1

[18] = biological target: GlcNAc(b1-3)Gal(b1-4)GlcNAc(b1-3)GalNAc
Method in brief: as §1

GlcNAc(b1-3)GalNAc = biological target: GlcNAc(b1-3)GalNAc
Method in brief: as §1

GlcNAc(b1-3)Man = biological target: GlcNAc(b1-3)Man
Method in brief: as §1

[19] = biological target: GlcNAc(b1-3)[GlcNAc(b1-4)][GlcNAc(b1-6)]GlcNAc
Method in brief: as §1

Kdn(a2-6)Gal(b1-4)GlcNAc = biological target: Kdn(a2-6)Gal(b1-4)GlcNAc
Method in brief: as §1

[20] = biological target: Man(a1-2)Man(a1-6)[Man(a1-3)]Man(a1-6)[Man(a1-2)Man(a1-2)Man(a1-3)]Man
Method in brief: as §1

[21] = biological target: Man(a1-2)Man(a1-6)[Man(a1-3)]Man(a1-6)[Man(a1-2)Man(a1-2)Man(a1-3)]Man(b1-4)GlcNAc(b1-4)GlcNAc
Method in brief: as §1

[22] = biological target: Man(a1-3)[Man(a1-6)]Man(a1-6)[Man(a1-2)Man(a1-3)]Man(b1-4)GlcNAc(b1-4)GlcNAc
Method in brief: as §1

[23] = biological target: Man(a1-3)[Man(a1-6)]Man(a1-6)[Man(a1-3)]Man
Method in brief: as §1

[24] = biological target: Neu5Ac(a2-3)Gal(b1-3)GlcNAc
Method in brief: as §1

[25] = biological target: Neu5Ac(a2-3)Gal(b1-3)GlcNAc(b1-2)Man
Method in brief: as §1

[26] = biological target: Neu5Ac(a2-3)Gal(b1-4)GlcNAc(b1-2)Man(a1-3)[Neu5Ac(a2-3)Gal(b1-4)GlcNAc(b1-2)Man(a1-6)]Man(b1-4)GlcNAc(b1-4)GlcNAc
Method in brief: as §1

[27] = biological target: Neu5Ac(a2-3)Gal(b1-4)GlcNAc(b1-2)[Neu5Ac(a2-3)Gal(b1-4)GlcNAc(b1-6)]Man(a1-6)[Neu5Ac(a2-3)Gal(b1-4)GlcNAc(b1-2)Man(a1-3)][GlcNAc(b1-4)]Man(b1-4)GlcNAc(b1-4)GlcNAc
Method in brief: as §1

[28] = biological target: Neu5Ac(a2-3)Gal(b1-4)GlcNAc(b1-3)GalNAc
Method in brief: as §1

[29] = biological target: Neu5Ac(a2-3)Gal(b1-4)GlcNAc(b1-3)[Neu5Ac(a2-3)Gal(b1-4)GlcNAc(b1-6)]GalNAc
Method in brief: as §1

[30] = biological target: Neu5Ac(a2-3)Gal(b1-4)GlcNAc(b1-6)[Gal(b1-3)]GalNAc
Method in brief: as §1

[31] = biological target: Neu5Ac(a2-3)Gal(b1-4)[Fuc(a1-3)]GlcNAc(b1-3)Gal
Method in brief: as §1

[32] = biological target: Neu5Ac(a2-6)Gal(b1-4)GlcNAc(b1-2)Man(a1-3)[Neu5Ac(a2-6)Gal(b1-4)GlcNAc(b1-2)Man(a1-6)]Man(b1-4)GlcNAc(b1-4)GlcNAc
Method in brief: as §1

[33] = biological target: Neu5Ac(a2-6)Gal(b1-4)GlcNAc(b1-3)Gal(b1-4)GlcNAc(b1-3)Gal(b1-4)GlcNAc(b1-2)Man(a1-3)[Neu5Ac(a2-6)Gal(b1-4)GlcNAc(b1-3)Gal(b1-4)GlcNAc(b1-3)Gal(b1-4)GlcNAc(b1-2)Man(a1-6)]GalNAc
Method in brief: as §1

[34] = biological target: Neu5Ac(a2-6)Gal(b1-4)GlcNAc(b1-3)Gal(b1-4)GlcNAc(b1-3)GalNAc
Method in brief: as §1

[35] = biological target: Neu5Ac(a2-6)Gal(b1-4)GlcNAc(b1-3)Gal(b1-4)[Fuc(a1-3)]GlcNAc(b1-3)Gal(b1-4)[Fuc(a1-3)]GlcNAc
Method in brief: as §1

Neu5Ac(b2-6)GalNAc = biological target: Neu5Ac(b2-6)GalNAc
Method in brief: as §1

[36] = biological target: Neu5Gc(a2-8)Neu5Gc(a2-3)Gal(b1-4)GlcNAc
Method in brief: as §1

B1: Pwp7 (Candida glabrata) (protein)
chain: MGSSHHHHHHSSGLVPRGSHMASKNPVDFPNLCQYPNLDGAVAGFDTEIYNADPSILINFSLWPILQFPKEWHKTIGRAITTQTNFKLPASDTTLFGVSIPTQNILIEFRGYFIPPKSGTYTFALYLTDDGSAMFLGNDAAFPCGNITSWSNPTNDQVSVSDYDPKKKTLTVYMVAGVAYPLRIAYYNREKGGSLTASFVDPDGLTHSDWNGYIWTLPSCDNCKYS
glycan array binding signal (z-score) [1]: -0.017 | glycan array binding signal (z-score) [2]: -0.614 | glycan array binding signal (z-score) (Fuc(a1-2)Gal(b1-4)Glc): -0.416 | glycan array binding signal (z-score) [3]: -0.218 | glycan array binding signal (z-score) [4]: 0.673 | glycan array binding signal (z-score) [5]: 2.63 | glycan array binding signal (z-score) [6]: -0.531 | glycan array binding signal (z-score) [7]: -0.313 | glycan array binding signal (z-score) (Gal(b1-3)Gal(b1-4)GlcNAc): -0.059 | glycan array binding signal (z-score) [8]: 0.711 | glycan array binding signal (z-score) [9]: 4.75 | glycan array binding signal (z-score) [10]: 0.752 | glycan array binding signal (z-score) [11]: 2.19 | glycan array binding signal (z-score) [12]: 2.23 | glycan array binding signal (z-score) [13]: -0.723 | glycan array binding signal (z-score) [14]: 2.13 | glycan array binding signal (z-score) [15]: -0.44 | glycan array binding signal (z-score) [16]: 1.4 | glycan array binding signal (z-score) [17]: 2.91 | glycan array binding signal (z-score) [18]: 2.79 | glycan array binding signal (z-score) (GlcNAc(b1-3)GalNAc): -0.079 | glycan array binding signal (z-score) (GlcNAc(b1-3)Man): -0.272 | glycan array binding signal (z-score) [19]: -1.58 | glycan array binding signal (z-score) (Kdn(a2-6)Gal(b1-4)GlcNAc): -0.857 | glycan array binding signal (z-score) [20]: -0.467 | glycan array binding signal (z-score) [21]: -0.429 | glycan array binding signal (z-score) [22]: -0.076 | glycan array binding signal (z-score) [23]: 2.11 | glycan array binding signal (z-score) [24]: -0.487 | glycan array binding signal (z-score) [25]: 0.574 | glycan array binding signal (z-score) [26]: 0.472 | glycan array binding signal (z-score) [27]: 10.8 | glycan array binding signal (z-score) [28]: -0.11 | glycan array binding signal (z-score) [29]: 2.25 | glycan array binding signal (z-score) [30]: -0.55 | glycan array binding signal (z-score) [31]: -0.216 | glycan array binding signal (z-score) [32]: 0.696 | glycan array binding signal (z-score) [33]: 3.78 | glycan array binding signal (z-score) [34]: 0.805 | glycan array binding signal (z-score) [35]: -0.43 | glycan array binding signal (z-score) (Neu5Ac(b2-6)GalNAc): -0.387 | glycan array binding signal (z-score) [36]: -0.224
